Assay results reported in PubChem BioAssay.
Active and inactive are the calls of the source.

Columns and labels:
[1] = tested on: Plasmodium falciparum Sir2 (PF13_0152, Sir2A); assay: Plasmodium falciparum Sir2A binding compounds – biochemical, small-molecule microarray, 635 nm fluorescence, primary screen (AID 1098); conditions: fluorescence 635 nm, higher = more signal;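 note: score merges spot fluorescence intensity with its signal-to-noise ratio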
[2] = probe aDKK1 binding to arrayed compounds – biochemical, biotinylated probe, 635/667 nm fluorescence, primary screen (AID 1099); conditions: small-molecule microarray, higher = more signal;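 note: score merges 667nm spot fluorescence with signal to noise across triplicate slides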
[3] = probe aCHRDL2 binding to arrayed compounds – biochemical, biotinylated probe, 635/667 nm fluorescence, primary screen (AID 1100); conditions: small-molecule microarray, higher = more signal
[4] = change in splice reporter luminescence, either direction, cell-based, HEK293, spliceosome inhibition project, primary screen (AID 1101); conditions: HEK293 splicing luciferase reporter, 24 h, higher = more signal, called active from +8 up or from −8 down;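 note: HEK293 cells carrying a splicing-competent luciferase reporter gene; test concentration not given here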
[5] = biological target: Fibroblast growth factor 10 (Homo sapiens) (UniProt O15520); assay: compounds binding fibroblast growth factor 10 – biochemical, small-molecule microarray, 635 nm fluorescence, primary screen (AID 1102); conditions: FGF10 binding, fluorescence 635 nm, higher = more signal
Chain of Fibroblast growth factor 10 (Homo sapiens) (O15520 whole entry, looked up): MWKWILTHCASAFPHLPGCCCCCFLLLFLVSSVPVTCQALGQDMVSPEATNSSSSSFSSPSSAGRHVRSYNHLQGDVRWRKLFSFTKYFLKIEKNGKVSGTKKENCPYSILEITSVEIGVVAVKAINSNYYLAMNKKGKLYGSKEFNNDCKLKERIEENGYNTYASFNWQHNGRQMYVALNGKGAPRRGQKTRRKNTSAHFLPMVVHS

[6] = tested on: glycogen synthase kinase-3 (GSK3A per assay name; protocol says GSK3B); assay: compounds binding glycogen synthase kinase-3 – biochemical, small-molecule microarray, 635 nm fluorescence, GSK3A, primary screen (AID 1103); conditions: fluorescence 635 nm, higher = more signal; note: the record names both GSK3A and GSK3B
[7] = biological target: Epidermal growth factor receptor (Homo sapiens) (UniProt P00533); assay: compounds binding epidermal growth factor receptor – biochemical, small-molecule microarray, 635 nm fluorescence, primary screen (AID 1104); conditions: EGFR binding, higher = more signal;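 note: score merges 667 nm emission intensity with spot signal to noise over triplicate slides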
Chain of Epidermal growth factor receptor (Homo sapiens) (P00533 whole entry, looked up): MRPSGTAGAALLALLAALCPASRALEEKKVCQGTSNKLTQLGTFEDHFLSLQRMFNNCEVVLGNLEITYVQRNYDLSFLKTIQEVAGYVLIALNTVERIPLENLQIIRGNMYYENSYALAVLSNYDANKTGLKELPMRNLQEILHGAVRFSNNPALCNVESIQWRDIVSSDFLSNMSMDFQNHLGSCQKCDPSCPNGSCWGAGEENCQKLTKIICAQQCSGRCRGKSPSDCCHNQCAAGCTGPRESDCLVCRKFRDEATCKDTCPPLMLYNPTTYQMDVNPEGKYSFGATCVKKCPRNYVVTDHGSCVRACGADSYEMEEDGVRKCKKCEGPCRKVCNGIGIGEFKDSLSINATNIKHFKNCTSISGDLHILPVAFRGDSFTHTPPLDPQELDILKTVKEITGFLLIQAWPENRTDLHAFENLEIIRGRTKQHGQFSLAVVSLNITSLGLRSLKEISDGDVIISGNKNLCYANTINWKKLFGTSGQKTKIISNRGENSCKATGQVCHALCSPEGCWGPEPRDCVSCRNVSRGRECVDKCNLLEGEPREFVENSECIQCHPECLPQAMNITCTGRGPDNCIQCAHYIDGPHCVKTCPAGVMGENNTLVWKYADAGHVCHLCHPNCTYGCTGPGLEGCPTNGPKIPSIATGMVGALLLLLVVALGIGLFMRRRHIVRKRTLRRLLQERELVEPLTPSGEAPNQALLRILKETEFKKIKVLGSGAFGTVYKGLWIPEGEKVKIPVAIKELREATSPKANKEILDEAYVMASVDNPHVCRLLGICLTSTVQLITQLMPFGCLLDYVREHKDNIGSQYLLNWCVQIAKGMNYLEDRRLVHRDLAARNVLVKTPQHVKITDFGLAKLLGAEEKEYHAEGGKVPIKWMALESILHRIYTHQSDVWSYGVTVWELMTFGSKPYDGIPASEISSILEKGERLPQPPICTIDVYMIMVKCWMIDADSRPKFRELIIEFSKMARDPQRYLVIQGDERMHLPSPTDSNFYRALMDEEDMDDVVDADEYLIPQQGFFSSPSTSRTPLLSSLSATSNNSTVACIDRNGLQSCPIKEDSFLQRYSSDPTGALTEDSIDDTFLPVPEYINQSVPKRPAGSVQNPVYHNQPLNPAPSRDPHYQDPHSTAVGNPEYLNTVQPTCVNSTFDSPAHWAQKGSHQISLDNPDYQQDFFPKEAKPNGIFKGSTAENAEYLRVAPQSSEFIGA

[8] = biological target: Follistatin-related protein 3 (Homo sapiens) (UniProt O95633); assay: compounds binding follistatin-related protein 3 – biochemical, small-molecule microarray, 635 nm fluorescence, primary screen (AID 1105); conditions: FSTL3 binding, higher = more signal;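 note: score merges emission near 667 nm and signal to noise per printed spot across three slides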
Chain of Follistatin-related protein 3 (Homo sapiens) (O95633 whole entry, looked up): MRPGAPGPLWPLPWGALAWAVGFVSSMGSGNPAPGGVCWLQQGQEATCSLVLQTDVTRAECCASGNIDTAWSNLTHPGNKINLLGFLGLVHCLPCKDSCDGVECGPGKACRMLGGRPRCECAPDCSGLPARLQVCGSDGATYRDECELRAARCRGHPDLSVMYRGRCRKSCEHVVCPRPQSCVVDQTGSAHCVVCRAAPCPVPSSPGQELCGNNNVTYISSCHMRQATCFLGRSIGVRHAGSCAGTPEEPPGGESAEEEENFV

[9] = biological target: Dickkopf-related protein 1 (Homo sapiens) (UniProt O94907); assay: small molecules binding DKK1 protein – biochemical, small-molecule microarray, 635 nm fluorescence scan, primary screen (AID 1106); conditions: higher = more signal;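 note: score merges emission near 667 nm with signal to noise over three replicate slides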
Chain of Dickkopf-related protein 1 (Homo sapiens) (O94907 whole entry, looked up): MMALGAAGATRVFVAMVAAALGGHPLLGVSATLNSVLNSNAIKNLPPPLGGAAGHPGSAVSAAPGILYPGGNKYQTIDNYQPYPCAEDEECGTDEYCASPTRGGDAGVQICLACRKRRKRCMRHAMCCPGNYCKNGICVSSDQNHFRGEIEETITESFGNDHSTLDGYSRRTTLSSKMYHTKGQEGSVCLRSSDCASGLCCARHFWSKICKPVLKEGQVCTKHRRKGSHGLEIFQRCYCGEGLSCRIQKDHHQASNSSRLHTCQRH

[10] = tested on: Inhibin beta A chain (activin A); assay: small molecules binding activin A – biochemical, small-molecule microarray, 635 nm fluorescence scan, primary screen (AID 1107); conditions: INHBA, higher = more signal;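 note: mouse activin A protein probed at 4.33 µg/mL on printed slides; score merges bound-protein fluorescence near 667 nm with spot signal-to-noise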
[11] = tested on: Human papillomavirus type 1a protein E7 (residues 44-93); assay: small molecules binding HPV E7 44-93 – biochemical, small-molecule microarray, residues 44-93, 635 nm fluorescence, primary screen (AID 1108); conditions: fluorescence 635 nm, higher = more signal;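 note: E7 fragment applied at 1 µg/mL in TBST for 1 h at 4 C; score combines spot fluorescence with its signal to noise ratio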
[12] = hepatitis C replication reporter changes, two-sided – Huh7 cells, luciferase reporter, HCV replication inhibitor project, primary screen (AID 1109); conditions: Huh7 HCV replicon luciferase reporter, 48 h; higher = more signal;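 note: huh7 hepatoma cells harbouring a luciferase neomycin HCV replicon reporter; luciferase luminescence as measure of HCV replicon replication; test concentration not given here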
[13] = biological target: Left-right determination factor 2 (Homo sapiens) (UniProt O00292); assay: small molecules binding LEFTY2 protein – biochemical, small-molecule microarray, 635 nm fluorescence scan, primary screen (AID 1110); conditions: higher = more signal
Chain of Left-right determination factor 2 (Homo sapiens) (O00292 whole entry, looked up): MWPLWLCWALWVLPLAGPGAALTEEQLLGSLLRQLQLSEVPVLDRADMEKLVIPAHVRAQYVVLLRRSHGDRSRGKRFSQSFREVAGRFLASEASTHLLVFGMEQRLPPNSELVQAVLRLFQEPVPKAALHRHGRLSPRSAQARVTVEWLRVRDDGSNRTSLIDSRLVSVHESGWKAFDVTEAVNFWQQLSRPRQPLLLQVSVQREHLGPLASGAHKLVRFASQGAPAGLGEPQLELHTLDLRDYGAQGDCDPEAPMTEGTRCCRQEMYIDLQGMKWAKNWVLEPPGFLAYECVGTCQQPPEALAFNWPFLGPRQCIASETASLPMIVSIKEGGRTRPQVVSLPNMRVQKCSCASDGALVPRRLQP

[14] = biological target: Calmodulin-1 (Homo sapiens) (UniProt P0DP23); assay: small molecules binding calmodulin-1 with EGTA – biochemical, small-molecule microarray, Cy5-labelled CALM1, profiling panel (AID 1111); conditions: Cy5-CALM1 binding fluorescence, higher = more signal;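 note: labelled calmodulin applied in Tris saline Tween buffer holding calcium plus EGTA and DTT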
[15] = biological target: Calmodulin-1 (Homo sapiens) (UniProt P0DP23); assay: small molecules binding Ca-loaded calmodulin-1 – biochemical, small-molecule microarray, Cy5-labelled CALM1, plus calcium, artefact control for SMM control-protein annotation, profiling panel (AID 1112); conditions: Cy5-CALM1 binding fluorescence, higher = more signal;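 note: score merges spot fluorescence with signal to noise from triplicate slides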
[16] = probe aWnt5a binding to arrayed compounds – biochemical, biotinylated probe, 635/667 nm fluorescence, primary screen (AID 1113); conditions: small-molecule microarray, higher = more signal;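 note: score merges 667 nm fluorescence intensity with signal-to-noise per printed feature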
[17] = probe aShh binding to arrayed compounds – biochemical, biotinylated probe, 635/667 nm fluorescence, primary screen (AID 1114); conditions: small-molecule microarray, higher = more signal;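 note: probe is biotin-labelled aShh protein from a stem cell growth factor screen; measures binding of labelled protein to compounds printed on the slide; score merges feature fluorescence at 667 nm with signal-to-noise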
[18] = probe aNog binding to arrayed compounds – biochemical, biotinylated probe, 635/667 nm fluorescence, primary screen (AID 1115); conditions: small-molecule microarray, higher = more signal;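 note: probe is biotinylated aNog protein used at 0.15 µg/mL for 1 h at 4 C; z-score combines 667 nm fluorescence of each spot with its signal to noise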
[19] = biological target: Torsin-1A-interacting protein 1 (Homo sapiens) (UniProt Q5JTV8); assay: compound microarray binding of lysate hLAP1 – cell lysate, small-molecule microarray, COS7 lysate, 635/667 nm fluorescence, primary screen (AID 1116); conditions: 635 nm fluorescence, higher = more signal
Chain of Torsin-1A-interacting protein 1 (Homo sapiens) (Q5JTV8 whole entry, looked up): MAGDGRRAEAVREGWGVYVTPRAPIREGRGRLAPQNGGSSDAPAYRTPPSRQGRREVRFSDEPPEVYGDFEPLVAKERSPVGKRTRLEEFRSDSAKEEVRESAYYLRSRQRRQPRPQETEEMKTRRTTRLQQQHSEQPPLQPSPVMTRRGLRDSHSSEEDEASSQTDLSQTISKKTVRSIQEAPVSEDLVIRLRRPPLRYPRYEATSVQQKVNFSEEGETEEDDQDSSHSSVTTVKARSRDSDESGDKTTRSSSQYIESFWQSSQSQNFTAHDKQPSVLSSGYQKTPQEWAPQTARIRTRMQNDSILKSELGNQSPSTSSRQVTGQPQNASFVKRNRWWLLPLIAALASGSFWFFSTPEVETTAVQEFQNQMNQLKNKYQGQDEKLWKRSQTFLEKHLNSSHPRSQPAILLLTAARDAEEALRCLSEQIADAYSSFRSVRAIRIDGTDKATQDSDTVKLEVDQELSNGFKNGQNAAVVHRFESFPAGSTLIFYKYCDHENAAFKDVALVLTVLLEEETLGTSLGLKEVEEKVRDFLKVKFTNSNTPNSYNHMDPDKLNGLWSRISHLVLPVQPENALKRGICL

[20] = biological target: Alpha-bungarotoxin (Bungarus multicinctus) (UniProt P60615); assay: compounds binding labelled alpha-BTX control protein – biochemical, small-molecule microarray, Alexa647 label, 635/667 nm fluorescence, artefact control for SMM control protein annotation, profiling panel (AID 1117); conditions: alpha-BTX-A647 binding fluorescence, higher = more signal
Chain of Alpha-bungarotoxin (Bungarus multicinctus) (P60615 whole entry, looked up): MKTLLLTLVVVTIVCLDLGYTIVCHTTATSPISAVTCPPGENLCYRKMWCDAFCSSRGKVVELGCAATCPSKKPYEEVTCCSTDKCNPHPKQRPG

Row | Structure (SMILES) | composite z-score [1] | composite z-score [2] | composite z-score [3] | z-score [4] | composite z-score [5] | composite z-score [6] | composite z-score [7] | composite z-score [8] | composite z-score [9] | composite z-score [10] | composite z-score [11] | z-score [12] | composite z-score [13] | composite z-score [14] | composite z-score [15] | composite z-score [16] | composite z-score [17] | composite z-score [18] | composite z-score [19] | composite z-score [20]
1 | COc1ccc([Si](C)(C)[C@@H]2[C@@H](CCO)O[C@]3(C(=O)N(Cc4cccc(N(C=O)c5ccccc5)c4)c4ccccc43)[C@H]2C)cc1 | 0.883 | 0.0396 | 0.541 | -2.49 (inactive) | -0.0644 | 0.364 | -0.222 | -0.0339 | -0.0116 | 1.03 | -0.179 | -4.85 | -0.223 | 1.13 | 1.09 | -0.176 | 0.0611 | -0.0002 | 0.494 | 0.956
2 | [N-]=[N+]=NCc1ccccc1C[C@]1(C(=O)NCCN2CCOCC2)N=C(c2ccc(OCCCO)cc2)O[C@H]1c1ccccc1CN=[N+]=[N-] | 1.5 | 0.304 | 0.71 | -1.27 (inactive) | 1.48 | 1.32 | 0.357 | 0.535 | 0.16 | 0.928 | 1.43 | -3.91 | 0.278 | 0.86 | 0.368 | -0.124 | -0.146 | -0.158 | 1.59 | 1.28
3 | NC(=O)NCC#Cc1ccc2c(c1)[C@]1(C(=O)N2)[C@H](C(=O)NC[C@H](O)c2ccccc2)[C@H]2C(=O)O[C@H](c3ccccc3)[C@H](c3ccccc3)N2[C@@H]1c1ccccc1OCCO | 1.3 | -0.0611 | 0.729 | -0.416 (inactive) | 0.588 | -0.425 | 0.143 | -0.0845 | -1.04 | 0.286 | 1.41 | -1.49 | -0.914 | 0.103 | -0.134 | -0.139 | -0.301 | 0.665 | 0.433 | 3.26
4 | CN1C(=O)C2C=CC(C(O)c3ccccc3)N(NC(=O)OC(C)(C)C)C2C1=O (stereo not given) | 0.782 | 0.153 | 0.455 | 1.54 (inactive) | 0.35 | 0.459 | -0.043 | -0.0889 | -0.237 | 0.375 | 1.32 | 0.316 | -0.474 | 0.347 | -0.197 | -0.1 | -0.221 | 0.401 | 0.452 | 0.966
5 | CC(=O)n1cc(C(O)C2C=CC3C(=O)N(c4ccccc4)C(=O)C3N2Nc2ccc(C#N)cc2)c2ccccc21 (stereo not given) | 0.696 | 0.415 | 1.07 | 0.888 (inactive) | 0.879 | 0.186 | -0.105 | 0.0519 | -0.817 | 0.854 | 1.48 | -0.41 | -0.125 | 0.449 | -0.577 | 0.155 | 0.385 | 1.02 | 0.557 | 0.645
6 | C/C=C/[C@H](CCn1cc([C@H](O)c2ccccc2)nn1)[Si](C)(C)c1ccc(OC)cc1 | 0.0765 | -0.49 | 0.503 | 0.264 (inactive) | -0.607 | -0.855 | -1.52 | -1.72 | -0.338 | -0.343 | -0.0636 | -1.78 | -0.915 | -1.41 | -1.41 | -0.233 | -0.0769 | -0.272 | -0.66 | -0.977
7 | COc1ccc(C(O)C2C=CC3C(=O)N(c4ccccc4)C(=O)C3N2Nc2ccccc2)c2ccccc12 (stereo not given) | 1 | 0.927 | 0.947 | 0.66 (inactive) | -0.0394 | 0.0564 | -0.413 | 0.165 | -0.611 | 1.19 | -0.34 | -1.91 | -0.608 | 1.25 | 0.851 | -0.0792 | -0.218 | 0.941 | 0.814 | 0.93
8 | O=C1C2C=CC(C(O)c3ccc(Br)cc3)N(n3cnnc3)C2C(=O)N1Cc1ccccc1 (stereo not given) | 1.11 | 0.578 | 0.479 | 0.696 (inactive) | 0.946 | 1.07 | 0.406 | 0.819 | 0.0363 | -0.0003 | 1.34 | -4.38 | 0.329 | -0.0714 | 0.182 | -0.0236 | -0.0827 | 0.205 | 0.465 | 0.942
9 | COCCOC(=O)N1C(=O)[C@@]2(c3cc(C#CCCO)ccc31)[C@H](c1ccc(O)cc1)N1[C@H](c3ccccc3)[C@H](c3ccccc3)OC(=O)[C@H]1[C@@H]2C(=O)N1CCCCCCC1 | 1.4 | 1.51 | 0.885 | 0.242 (inactive) | 1.13 | 1.26 | 0.483 | 1.39 | 0.771 | 1.59 | 0.727 | -0.407 | 0.811 | 1.51 | 0.425 | 0.17 | 0.374 | -0.295 | 2.53 | 1.92
10 | COc1ccccc1CN1C(=O)c2ccccc2[C@](Cc2ccccc2I)(C(=O)NC2CC2)[C@@H]1c1ccc(CO)cc1 | 1.58 | -0.617 | 0.042 | 0.0417 (inactive) | 1.23 | 1.33 | 0.385 | 1.29 | 0.974 | 0.154 | 1.43 | -1.93 | 0.471 | 0.654 | -0.265 | 0.0704 | 0.242 | -0.354 | 1.69 | 1.38
